Where a name gives a salt, the structure may show the parent alone. ± gives the standard deviation of the averaged measurements.
Assays:
[1] = tested on: Saccharomyces cerevisiae BY4741 SeMeCo community; experiment: mean cell size (pixel area) (pixels); higher = larger cells; details: 10 µM; 24 h; SM minimal medium
In short: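 In this assay, mean cell pixel area per well was obtained from automated confocal images of paraformaldehyde-fixed yeast analysed in Harmony. The cells were a Saccharomyces cerevisiae BY4741 community with four plasmids, each complementing one auxotrophy and carrying a fluorescent marker, grown for 24 h in SM medium with drug at a final 10 µM in 384-well plates. Values are averaged across 3 replicates. Same SeMeCo high-content imaging drug screen: Selleck FDA-approved drugs at 10 µM, 24 h in SM medium, 384-well plates, 3 replicates.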

[2] = tested on: Saccharomyces cerevisiae BY4741 SeMeCo community; experiment: z-score of prototroph abundance vs DMSO median; higher = larger share of this subpopulation than in DMSO controls; details: 10 µM; 24 h; SM minimal medium; subpopulation (auxotrophy): Prototroph
In short: (§1)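 Four plasmids, each restoring a single auxotrophy and encoding a distinct fluorescent protein, were carried by a Saccharomyces cerevisiae BY4741 community. After overnight growth to OD600 1.0 and dilution to 0.3, 70 µl per well was grown for 24 h in minimal SM medium on 384-well plates acoustically predosed with library drugs at 10 µM final. Following paraformaldehyde fixation, automated confocal microscopy was used, with single-auxotroph fluorescent strains defining thresholds and autofluorescence correction. Subpopulation abundance was then scored as a z-score against the vehicle-well median.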

[3] = tested on: Saccharomyces cerevisiae BY4741 SeMeCo community; experiment: z-score of subpopulation abundance vs DMSO median, subpopulation auxotrophic for M; higher = larger share of this subpopulation than in DMSO controls; details: 10 µM; 24 h; SM minimal medium; subpopulation (auxotrophy): M
In short: as §1

[4] = tested on: Saccharomyces cerevisiae BY4741 SeMeCo community; experiment: z-score of subpopulation abundance vs DMSO median, subpopulation auxotrophic for L; higher = larger share of this subpopulation than in DMSO controls; details: 10 µM; 24 h; SM minimal medium; subpopulation (auxotrophy): L
In short: as §1

[5] = tested on: Saccharomyces cerevisiae BY4741 SeMeCo community; experiment: z-score of subpopulation abundance vs DMSO median, subpopulation auxotrophic for U; higher = larger share of this subpopulation than in DMSO controls; details: 10 µM; 24 h; SM minimal medium; subpopulation (auxotrophy): U
In short: as §1

[6] = tested on: Saccharomyces cerevisiae BY4741 SeMeCo community; experiment: z-score of subpopulation abundance vs DMSO median, subpopulation auxotrophic for H; higher = larger share of this subpopulation than in DMSO controls; details: 10 µM; 24 h; SM minimal medium; subpopulation (auxotrophy): H
In short: as §1

[7] = tested on: Saccharomyces cerevisiae BY4741 SeMeCo community; experiment: z-score of subpopulation abundance vs DMSO median, subpopulation auxotrophic for LM; higher = larger share of this subpopulation than in DMSO controls; details: 10 µM; 24 h; SM minimal medium; subpopulation (auxotrophy): LM
In short: as §1

[8] = tested on: Saccharomyces cerevisiae BY4741 SeMeCo community; experiment: z-score of subpopulation abundance vs DMSO median, subpopulation auxotrophic for HM; higher = larger share of this subpopulation than in DMSO controls; details: 10 µM; 24 h; SM minimal medium; subpopulation (auxotrophy): HM
In short: as §1

[9] = tested on: Saccharomyces cerevisiae BY4741 SeMeCo community; experiment: z-score of subpopulation abundance vs DMSO median, subpopulation auxotrophic for UM; higher = larger share of this subpopulation than in DMSO controls; details: 10 µM; 24 h; SM minimal medium; subpopulation (auxotrophy): UM
In short: as §1

[10] = tested on: Saccharomyces cerevisiae BY4741 SeMeCo community; experiment: z-score of subpopulation abundance vs DMSO median, subpopulation auxotrophic for HL; higher = larger share of this subpopulation than in DMSO controls; details: 10 µM; 24 h; SM minimal medium; subpopulation (auxotrophy): HL
In short: as §1

[11] = tested on: Saccharomyces cerevisiae BY4741 SeMeCo community; experiment: z-score of subpopulation abundance vs DMSO median, subpopulation auxotrophic for HLM; higher = larger share of this subpopulation than in DMSO controls; details: 10 µM; 24 h; SM minimal medium; subpopulation (auxotrophy): HLM
In short: as §1

[12] = tested on: Saccharomyces cerevisiae BY4741 SeMeCo community; experiment: z-score of subpopulation abundance vs DMSO median, subpopulation auxotrophic for LUM; higher = larger share of this subpopulation than in DMSO controls; details: 10 µM; 24 h; SM minimal medium; subpopulation (auxotrophy): LUM
In short: as §1

[13] = tested on: Saccharomyces cerevisiae BY4741 SeMeCo community; experiment: z-score of subpopulation abundance vs DMSO median, subpopulation auxotrophic for HLUM; higher = larger share of this subpopulation than in DMSO controls; details: 10 µM; 24 h; SM minimal medium; subpopulation (auxotrophy): HLUM
In short: as §1

[14] = tested on: Saccharomyces cerevisiae BY4741 SeMeCo community; experiment: z-score of subpopulation abundance vs DMSO median, subpopulation auxotrophic for LU; higher = larger share of this subpopulation than in DMSO controls; details: 10 µM; 24 h; SM minimal medium; subpopulation (auxotrophy): LU
In short: as §1

[15] = tested on: Saccharomyces cerevisiae BY4741 SeMeCo community; experiment: z-score of subpopulation abundance vs DMSO median, subpopulation auxotrophic for HU; higher = larger share of this subpopulation than in DMSO controls; details: 10 µM; 24 h; SM minimal medium; subpopulation (auxotrophy): HU
In short: as §1

[16] = tested on: Saccharomyces cerevisiae BY4741 SeMeCo community; experiment: z-score of subpopulation abundance vs DMSO median, subpopulation auxotrophic for HUM; higher = larger share of this subpopulation than in DMSO controls; details: 10 µM; 24 h; SM minimal medium; subpopulation (auxotrophy): HUM
In short: as §1

Structure (SMILES) | mean cell size [1] | z-score of prototroph abundance [2] | z-score of subpopulation abundance [3] | z-score of subpopulation abundance [4] | z-score of subpopulation abundance [5] | z-score of subpopulation abundance [6] | z-score of subpopulation abundance [7] | z-score of subpopulation abundance [8] | z-score of subpopulation abundance [9] | z-score of subpopulation abundance [10] | z-score of subpopulation abundance [11] | z-score of subpopulation abundance [12] | z-score of subpopulation abundance [13] | z-score of subpopulation abundance [14] | z-score of subpopulation abundance [15] | z-score of subpopulation abundance [16]
Cc1c(-c2ccccc2)oc2c(C(=O)OCCN3CCCCC3)cccc2c1=O [Flavoxate HCl] | 12 ± 0.18 | -0.85 | 0.25 | 0.83 | 0.96 | -0.53 | 0.22 | 0.21 | 0.71 | -0.37 | 0.18 | 1.06 | 1.01 |  |  | 
C[C@@H](O)[C@H]1C(=O)N2C(C(=O)O)=C(S[C@@H]3CN[C@H](C(=O)N(C)C)C3)[C@H](C)[C@H]12 [Meropenem Trihydrate] | 12.6 ± 0.27 | -0.19 |  | 0.38 | -0.82 | 1.09 | 0.14 | 1.13 | -0.82 | 0.55 | 0.4 | -0.3 |  | 0.63 | -0.59 | -0.48
Cc1nnc(SCC2=C(C(=O)O)N3C(=O)[C@@H](NC(=O)Cn4cnnn4)[C@H]3SC2)s1 [Cefazolin Sodium] | 12.24 ± 0.096 | -1.09 | 0.3 | 0 | 0.46 | 1.95 | 0.26 | 0.05 | 0.25 | 1.09 | 0.22 | 0.5 | -0.81 |  |  | 0.08
CCN(CC)CCOC(=O)c1ccc(N)cc1Cl [Chloroprocaine HCl] | 12.51 ± 0.1 | -0.55 | 0.42 | 0.95 | 0.25 |  |  |  | 0.74 |  |  | 0.45 | 0.58 | 0.13 |  | 0.14
COc1cnc(NS(=O)(=O)c2ccc(N)cc2)nc1 [Sulfameter] | 12.53 ± 0.07 | 0 |  | -0.37 | 0.75 | -0.43 | -0.51 | 0.07 | 0.21 | -0.38 | 0.42 | 0.64 | -0.07 | 1.19 | -0.1 | 0.14
CO/N=C(\C(=O)N[C@@H]1C(=O)N2C(C(=O)OCOC(=O)C(C)(C)C)=C(/C=C\c3scnc3C)CS[C@H]12)c1csc(N)n1 [Cefditoren Pivoxil] | 12.3 ± 0.23 | -0.6 | 0.2 |  | -0.88 |  | 1.47 | 1.45 | -0.06 | 1.56 | 0.31 |  | 0.48 | 0.07 | -0.64 | 0.78

From the supplement of paper PMC8975748
